Measurements from PubChem BioAssay (NCATS).
Records with an inconclusive call do not appear. Values without a mark were called inactive. Calls come from the whole dose curve; as a rule, active = well fitted inhibition curve with a large enough effect; inconclusive = small, poorly fitted or top-dose-only effect; inactive = flat fitted curve, though single readings scatter.

molecular target: Calcium and integrin-binding protein 1 (Homo sapiens) (UniProt Q99828); test: Primary qHTS for Identification of Calcium Integrin Binding Protein 1 (CIB1) Competitor (AID 1508620); conditions: CIB1-GST / FITC-alphaIIb peptide fluorescence polarization; series mostly up to 57.7 µM; activity change, negative = inhibition: at the top concentration; note: top concentration of the series differs between compounds
Sequence (Q99828 whole entry, looked up): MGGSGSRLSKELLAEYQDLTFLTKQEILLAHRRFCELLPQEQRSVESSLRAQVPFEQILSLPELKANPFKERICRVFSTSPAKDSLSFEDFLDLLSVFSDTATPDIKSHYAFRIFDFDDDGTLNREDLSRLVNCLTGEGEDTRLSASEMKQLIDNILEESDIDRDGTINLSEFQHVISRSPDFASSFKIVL
In short: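 Fluorescence polarization competition: GST-tagged CIB1 (1 uM final) preincubated with compound 15 min at room temperature, then FITC-labelled alphaIIb peptide (100 nM final) added. After 15 min at room temperature, polarization read at Ex 480/Em 540.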
% is set by controls: 0 for no effect and ±100 for the full control effect.

Compared with `COC(=O)C1=COC(OC2OC(CO)C(O)C(O)C2O)C2C(COC(=O)/C=C/c3ccc(O)c(O)c3)C(O)C(O)C12` (stereo unspecified), `CC(/C=C/C=C(\C)C(=O)O[C@@H]1O[C@H](CO[C@@H]2O[C@H](CO)[C@@H](O)[C@H](O)[C@H]2O)[C@@H](O)[C@H](O)[C@H]1O)=C\C=C\C=C(C)\C=C\C=C(/C)C(=O)O[C@@H]1C[C@](O)(C(=O)O)C[C@@H](O)[C@H]1OC(=O)/C=C/c1ccc(O)c(O)c1` is lower in “activity change, negative = inhibition” value: 1.11% [at 30.2 µM] for the first, -5.75% [at 30.2 µM] for the second.

Going from `CC(=O)O[C@@H]1[C@H](OC(C)=O)C[C@@]2(C)C(CC[C@@H](C)[C@]23Cc2c(O)cc4c(c2O3)CN([C@@H](CCC(=O)O)C(=O)O)C4=O)C1(C)C` (stereo partly specified) to `C=C1[C@H](OC(C)=O)[C@H]2[C@@H](OC(C)=O)C(C)C[C@]2(OC(C)=O)C(=O)[C@H](C)/C=C/C(C)(C)C(=O)[C@H](OC(=O)C(C)C)[C@H]1OC(C)=O` (stereo partly specified), the “activity change, negative = inhibition” value falls from 1.58% [at 30.2 µM] to -1.95% [at 30.2 µM].

First: C[C@@H]1O[C@@H](O[C@H]2[C@H](O)[C@@H](O)[C@H](OC(=O)[C@]34CCC(C)(C)C[C@H]3C3=CCC5[C@@]6(C)CC[C@H](O[C@@H]7O[C@H](C(=O)O)[C@@H](O)[C@H](O)[C@H]7O)C(C)(C)C6CC[C@@]5(C)[C@]3(C)CC4)O[C@@H]2CO)[C@H](O)[C@H](O)[C@H]1O (stereo partly specified)
Second: CC1(C)CC[C@]2(C(=O)O[C@@H]3O[C@H](CO)[C@@H](O)[C@H](O)[C@H]3O)CC[C@]3(C)C(=CCC4[C@@]5(C)CC[C@H](O[C@H]6O[C@H](CO)[C@@H](O)[C@H](O[C@@H]7O[C@H](CO)[C@@H](O)[C@H](O)[C@H]7O)[C@H]6O)C(C)(C)C5CC[C@]43C)[C@@H]2C1 (stereo partly specified)
The “activity change, negative = inhibition” value of the first is lower: -7.5% [at 30.2 µM] for the first, 3.2% [at 30.2 µM] for the second.

First: CC1(C)CC[C@]2(C(=O)O)[C@H](O)C[C@]3(C)C(=CCC4[C@@]5(C)CC[C@H](O[C@@H]6OC[C@@H](O)[C@H](O)[C@H]6O)[C@@](C)(C(=O)O)C5CC[C@]43C)[C@@H]2C1 (stereo partly specified)
Second: CC(=O)OCC1OC(O[C@H]2CC[C@@]3(C)C(CC[C@]4(C)C3CC=C3[C@@H]5CC(C)(C)CC[C@]5(C(=O)O)CC[C@]34C)[C@]2(C)CO)C(O)C(O)C1OC1OC(C)C(O)C(OC2OCC(O)C(O)C2O)C1O (stereo partly specified)
The “activity change, negative = inhibition” value of the first is higher: 3.19% [at 30.2 µM] for the first, -4.5% [at 30.2 µM] for the second.

Compared with `C[C@@H]1O[C@@H](O[C@H]2[C@H](O[C@H]3[C@H](O[C@H]4CC[C@@]5(C)C(CC[C@]6(C)C5CC=C5[C@@H]7CC(C)(C)C[C@@H](O)[C@]7(C)CC[C@]56C)[C@@]4(C)CO)O[C@H](C(=O)O)[C@@H](O)[C@@H]3O)O[C@H](C(=O)O)[C@H](O)[C@@H]2O)[C@H](O)[C@H](O)[C@H]1O` (stereo partly specified), `C[C@@H]1CC[C@]2(C(=O)O[C@@H]3O[C@H](CO[C@@H]4O[C@H](CO)[C@@H](O[C@@H]5O[C@@H](C)[C@H](O)[C@@H](O)[C@H]5O)[C@H](O)[C@H]4O)[C@@H](O)[C@H](O)[C@H]3O)CC[C@]3(C)C(=CCC4[C@@]5(C)C[C@@H](O)[C@H](O)[C@@](C)(CO)C5CC[C@]43C)C2[C@H]1C` (stereo partly specified) is higher in “activity change, negative = inhibition” value: 0.147% [at 30.2 µM] for the first, 1.59% [at 30.2 µM] for the second.

Going from `CC(O)C1CCC2C3CCC4CC(OC5OC(C(=O)O)C(O)C(O)C5O)CCC4(C)C3CCC12C` (stereo unspecified) to `CC1(C)CC2C(O)C3=C(CC(C)(O)C2C1)C(=O)OC3` (stereo unspecified), the “activity change, negative = inhibition” value falls from 0.503% [at 114 µM] to -3.07% [at 114 µM].

Going from `CC(=O)C1CCC(=O)N1Cc1ccccc1` (stereo unspecified) to `CC1=C[C@H](O)[C@H]2C(C)(C)CCC[C@]2(C)[C@@]1(O)CO`, the “activity change, negative = inhibition” value rises from -0.215% [at 114 µM] to 1.17% [at 114 µM].

In the case of `CCC/C=C/C=C/C1CC(O)C(O)C(=O)C1CO` (stereo unspecified), the “activity change, negative = inhibition” value is reported as -5.24% [at 114 µM].

Going from `COC(=O)C1(O)C(OC(C)=O)CCC2C3(CC(c4ccoc4)OC3=O)C(C)=CCC21C(=O)OC` (stereo unspecified) to `CC(=O)OCC1=CCC2C(C)(C)CCCC2(C)C12CCC(C)(CC(=O)O)O2` (stereo unspecified), the “activity change, negative = inhibition” value rises from -4.52% to -1.92%.

First: CC1=C2C(=O)C=C(CO)C2C2OC(=O)C(CS(=O)(=O)O)C2C(OC(=O)Cc2ccc(O)cc2)C1 (stereo unspecified)
Second: O=C(C[C@@H]1C(C(=O)O)=CO[C@@H](O[C@@H]2O[C@H](CO)[C@@H](O)[C@H](O)[C@H]2O)/C1=C\CO)OCCc1ccc(O)cc1
The “activity change, negative = inhibition” value of the first is lower: -13.1% for the first, 4.2% for the second.

First: CC1(C)CC[C@]2(C(=O)O)CC[C@]3(C)C(=CCC4[C@@]5(C)CC[C@H](O)C(C)(C)C5CC[C@]43C)C2C1 (stereo partly specified)
Second: CC1(C)CCC2(C(=O)O)CCC3(C)C(=CCC4C5(C)CCC(O)C(C)(CO)C5C(O)CC43C)C2C1 (stereo unspecified)
The “activity change, negative = inhibition” value of the first is higher: 2.66% for the first, -1.29% for the second.

First: CC(=O)OCC(Cc1ccccc1)NC(=O)C(Cc1ccccc1)NC(=O)c1ccccc1 (stereo unspecified)
Second: COc1cc(C[C@@]2(O)CO[C@@H](c3ccc(O[C@@H]4O[C@H](CO)[C@@H](O)[C@H](O)[C@H]4O)c(OC)c3)[C@H]2CO)ccc1O
The “activity change, negative = inhibition” value of the first is lower: -14.7% for the first, 4.3% for the second.

First: CC(C)c1ccc2c(c1)C(=O)CC1C(C)(C(=O)O)CCCC21C (stereo unspecified)
Second: CC(C)/C=C1/NC(=O)C(C(C)C)n2c1nc1c(O)cccc1c2=O (stereo unspecified)
The “activity change, negative = inhibition” value of the first is lower: -4.08% for the first, 4.16% for the second.

With `CC1(C)C2CC[C@@]34CC(CC[C@H]3[C@]2(C)CC[C@@H]1O[C@@H]1O[C@H](CO)[C@@H](O)[C@H](O)[C@H]1O)[C@](C)(O)C4` (stereo partly specified) the “activity change, negative = inhibition” value was 1.32%.
